# Compound activity: PubChem BioAssay, several laboratories
# Compounds with a hit are over-represented: about 2.6% of the library has one in this group of screens.
# ABHD5 PLIN5 PPI = ABHD5-PLIN5 protein interaction inhibition | 0.78% of 360,000 active | Q00G26+Q8WTS1 | inhibition, % at 4 µM | Split G. princeps luciferase complementation, luminescence, 4 h;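 active = inhibition above the mean inhibition across every tested compound plus 3 SD, cut at about 22% in these data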;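 also: 0% = DMSO only wells and the 100% control is not disclosed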
# Target sequence (Q00G26 whole entry, looked up): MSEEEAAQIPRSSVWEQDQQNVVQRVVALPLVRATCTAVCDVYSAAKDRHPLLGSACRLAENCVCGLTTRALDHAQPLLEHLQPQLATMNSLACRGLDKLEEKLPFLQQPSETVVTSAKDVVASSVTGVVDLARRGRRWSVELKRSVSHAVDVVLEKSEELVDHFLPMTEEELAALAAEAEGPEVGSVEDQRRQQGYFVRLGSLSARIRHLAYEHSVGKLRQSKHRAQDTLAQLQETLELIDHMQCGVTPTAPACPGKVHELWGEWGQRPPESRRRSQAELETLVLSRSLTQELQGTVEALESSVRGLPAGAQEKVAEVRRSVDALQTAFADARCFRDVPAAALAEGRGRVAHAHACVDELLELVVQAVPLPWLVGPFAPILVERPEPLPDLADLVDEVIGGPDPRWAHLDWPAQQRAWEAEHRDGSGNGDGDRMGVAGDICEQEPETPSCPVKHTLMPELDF
# Target sequence (Q8WTS1 whole entry, looked up): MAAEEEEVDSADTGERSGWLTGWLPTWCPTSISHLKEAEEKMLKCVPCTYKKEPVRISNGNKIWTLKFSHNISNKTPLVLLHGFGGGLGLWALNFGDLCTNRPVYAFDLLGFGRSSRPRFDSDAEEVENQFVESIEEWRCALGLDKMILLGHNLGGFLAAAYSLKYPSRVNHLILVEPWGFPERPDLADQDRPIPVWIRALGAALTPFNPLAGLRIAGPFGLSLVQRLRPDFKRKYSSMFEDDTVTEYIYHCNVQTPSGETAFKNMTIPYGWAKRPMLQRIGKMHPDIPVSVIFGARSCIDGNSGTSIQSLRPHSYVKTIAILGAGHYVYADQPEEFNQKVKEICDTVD
# TLR4 MyD88 comp = blocks binding of human TLR4 to MyD88; O00206+Q99836; HeLa CL3-4 TLR4/MyD88 BLA complementation, FRET ratio; inhibition, % at 8.4 µM; 0.18% of 200,000 active; in the data active = inhibition above about 25%;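 also: 0% = vehicle and 100% = reference inhibitor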
# NOD2 RIPK2 PPI = NOD2-RIPK2 protein interaction inhibition | CHO BLA complementation NOD2-RIPK2, CCF4 ratio | inhibition, % at 4.98 µM | 0.38% of 360,000 active; in the data active = inhibition above about 21%;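 also: 0% = vehicle only and 100% = reference blocker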
# Granule exo inh = blocks lytic granule exocytosis. TALL-104 LAMP-1 surface exposure, flow cytometry; cells stimulated with thapsigargin and PMA. inhibition, % at 10 µM. 0.66% of 360,000 active. AID 651702;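 active = inhibition above about 55%, limit read from the data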
# TLR9-MyD88 block = TLR9-MyD88 interaction inhibition. Q9NR96+Q99836. CHO BLA complementation TLR9-MyD88, CCF4 FRET ratio. inhibition, % at 4.98 µM. 0.21% of 340,000 active;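 active = inhibition above the mean over all tested compounds plus 3 SD, cut at about 21% in these data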;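 also: 0% = DMSO only wells and 100% = clavulanate BLA inhibitor control wells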
# PRMT1 inh = blocks human protein arginine methyltransferase 1 | recombinant PRMT1, activity-based probe fluorescence polarization | AID 652257 | 1.3% of 370,000 active | Q99873 | inhibition, % at 2.79 µM;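 active = inhibition above about 21% made by adding two undisclosed values, limit read from the data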
# TLR9-MyD88 conf = confirmation of human TLR9-MyD88 binding inhibitors | shares compounds with TLR9-MyD88 block | CHO TLR9/MyD88 BLA complementation, CCF4 FRET ratio | inhibition, % at 4.98 µM | 51% of 680 active;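 active = mean inhibition across three repeats above about 21% taken from the earlier screen, limit read from the data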;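 also: blue over green emission ratio reports constitutive TLR9 MyD88 association via BLA complementation; 0% = DMSO vehicle wells and 100% = clavulanate BLA inhibitor wells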
# BLA counter-1 = non-selective beta-lactamase inhibitors in TLR9-MyD88 counter-screen; shares compounds with TLR9-MyD88 block; CHO-BLA cells, CCF4 FRET ratio, BLA reporter; inhibition, % at 4.98 µM; 7% of 680 active;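 active = mean inhibition above a 50% cutoff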;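 also: counterscreen of TLR9-MyD88 hits on CMV-driven BLA in CHO-K1 cells; 0% = DMSO alone and 100% = clavulanate blocking BLA; higher means less blue over green ratio so more BLA blockade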
# TLR9 CHO cytotox = counter-screen for TLR9-MyD88 inhibitors: cytotoxicity in CHO cells; shares compounds with TLR9-MyD88 block; luminescence; inhibition, % at 4.98 µM; 39% of 680 active; AID 588336; in the data active = inhibition above about 11%
# ABHD5 PLIN5 conf = ABHD5-PLIN5 interaction inhibition, confirmed | shares compounds with ABHD5 PLIN5 PPI | biochemical ABHD5-PLIN5 interaction, luminescence | inhibition, % at 4 µM | 67% of 2,200 active; in the data active = inhibition above about 23%;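 also: 0% = DMSO vehicle wells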
# HNF4 split-luc = HNF4 split-luciferase signal hit, counter-screen. HNF4 dimerization, luminescence, biochemical. shares compounds with ABHD5 PLIN5 PPI. 77% of 2,200 active. AID 651674. inhibition, % at 4 µM;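 active = mean inhibition across replicate wells exceeding the computed hit threshold, cut at about 13% in these data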;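 also: light from luciferase halves that rejoin when HNF4 fusion proteins dimerize; 0% = DMSO only wells and the 100% control is not given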
# NOD2 RIPK2 conf = confirmation of human NOD2-RIPK2 interaction inhibitors; CHO cells, NOD2-RIPK2 BLA complementation, CCF4 FRET; inhibition, % at 4.98 µM; shares compounds with NOD2 RIPK2 PPI; 70% of 1,200 active;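 active = mean inhibition across replicates above a set limit taken from the earlier primary screen, cut at about 21% in these data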;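 also: 0% = DMSO-only wells and the high end = clavulanate BLA-blocked wells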
# BLA counter-2 = counter-screen for NOD2-RIPK2 interaction inhibitors: BLA reporter | shares compounds with NOD2 RIPK2 PPI | CHO BLA reporter, CCF4 FRET ratio, counterscreen | inhibition, % at 4.98 µM | 57% of 1,200 active | AID 624371;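 active = mean inhibition above the low-control mean inhibition plus three low-control SD, cut at about 11% in these data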;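 also: 0% = DMSO only wells and 100% = clavulanate high control wells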
# Exocytosis CP01 = lytic granule exocytosis inhibition. shares compounds with Granule exo inh. TALL-104 cells, LAMP-1 externalization, flow cytometry; stimulated with PMA plus thapsigargin. inhibition, % at 10 µM. 11% of 1,500 active; in the data active = inhibition above about 60%;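 also: 0% = stimulated vehicle wells and 100% = unstimulated wells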
# PRMT1 inh conf = confirmation of human PRMT1 inhibitors; 42% of 3,300 active; inhibition, % at 2.79 µM; recombinant His-PRMT1, activity-based probe fluorescence polarization; AID 687036; shares compounds with PRMT1 inh;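 active = mean inhibition across replicates above the hit cutoff derived for the earlier primary screen, cut at about 22% in these data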
# Starred values were filed as active, the others as inactive; ? = inconclusive; . = not tested or not shown.
SMILES,ABHD5 PLIN5 PPI,TLR4 MyD88 comp,NOD2 RIPK2 PPI,Granule exo inh,TLR9-MyD88 block,PRMT1 inh,TLR9-MyD88 conf,BLA counter-1,TLR9 CHO cytotox,ABHD5 PLIN5 conf,HNF4 split-luc,NOD2 RIPK2 conf,BLA counter-2,PRMT1 inh conf,others
COc1cc(N2C(=O)C=CC2=O)ccc1N1C(=O)C=CC1=O,52*,.,26*,82*,39*,91*,64*,44,101*,75*,111*,.,.,87*,
CCCCNc1ccc2c3c(cccc13)C(=O)N(CCCC)C2=O,16,.,63*,44,67*,155*,50*,49,11*,.,.,77*,79*,133*,
CN(CCO)c1cc(Sc2nc3ccccc3s2)c2nonc2c1[N+](=O)[O-],49*,9,91*,56*,47*,90*,67*,9,99*,80*,114*,98*,33*,89*,
CCCC(=O)OCCNc1cc(Sc2nc3ccccc3[nH]2)c2nonc2c1[N+](=O)[O-],50*,22,75*,21,32*,67*,68*,11,98*,61*,110*,92*,43*,73*,
CS(=O)(=O)c1ncc(Cl)c(C(=O)Nc2ccc3ccccc3c2)n1,77*,15,79*,39,45*,50*,51*,31,99*,.,.,72*,41*,35*,
CCn1nc(C)cc1-c1nnc(Sc2ncc([N+](=O)[O-])s2)n1C,24*,.,78*,17,29*,55*,42*,-1,101*,25*,110*,85*,19*,63*,
Cc1c2ccccc2cc[n+]1CCCS(=O)(=O)[O-],-5,-2,-7,1,-2,0,.,.,.,.,.,.,.,.,
OCCCCc1nccc2c1[nH]c1ccccc12,-1,.,-5,-6,-4,-1,.,.,.,.,.,.,.,.,
Cc1cc2nc3c(=O)n(C4CCCCC4)c(=O)[nH]c3nc2cc1N,-18,12,6,-4,28*,94*,20,25,0,.,.,.,.,118*,
CCC1CCCCN1S(=O)(=O)c1ccc(NC(=O)c2nc(S(C)(=O)=O)ncc2Cl)cc1 (configuration not stated),91*,.,96*,30,53*,50*,47*,31,98*,100*,107*,94*,48*,47*,
Cc1ccc(S(=O)(=O)NC(=O)ON=Cc2ccc3c(c2)OCO3)cc1,.,.,.,.,.,-1,.,.,.,.,.,.,.,.,
O=c1c2c([N+](=O)[O-])cc([N+](=O)[O-])cc2sn1Cc1ccccc1,2,.,26*,-20,32*,96*,20,5,95*,.,.,12,9,97*,
C[C@@H]1ON(C)[C@H]2C[C@H]3c4[nH]c5c(-c6ccccc6F)cccc5c4CCN3C(=O)[C@@H]12,.,.,.,.,.,-1,.,.,.,.,.,.,.,.,
Nc1ccc2nc(-c3ccccc3)cnc2c1,-14,.,44*,11,39*,31*,30*,34,-2,.,.,57*,63*,33*,
Cc1ccc(CS(=O)(=O)c2ncc(Cl)c(C(=O)Nc3ccc(OC(F)F)cc3)n2)cc1,57*,.,94*,35,36*,29*,24*,15,95*,90*,89*,80*,21*,21*,
COC(=O)c1cccc(Cn2ccc3ccc(-c4ccc5ccn(C(=O)C6CC6)c5c4)cc32)c1,.,.,.,.,.,0,.,.,.,.,.,.,.,.,
C[n+]1nc(Nc2ccccc2)sc1-c1ccc(O)cc1,14,.,-9,-3,3,-4,.,.,.,.,.,.,.,.,
C=CCn1c(O)c(C2=c3ccccc3=NC2=O)c2ccccc21,90*,.,77*,62*,21*,42*,27*,-1,98*,85*,107*,80*,-1,45*,
Cn1c(=O)c([N+](=O)[O-])c(NCCCn2ccnc2)c2ccccc21,9,.,-2,-5,-6,-2,.,.,.,.,.,.,.,.,
CC(=O)Nc1ccc2c(=O)n(-c3ccccc3)sc2c1,79*,.,31*,69*,28*,86*,25*,3,92*,69*,117*,40*,11*,91*,Exocytosis CP01=62*
COCCN(C(=S)Nc1ccc(OC)c(Cl)c1)C1CCN(C(C)C)CC1,0,-7,-7,0,-13,0,.,.,.,.,.,.,.,.,
COc1ccccc1-c1cc(C(F)(F)F)nc(S(=O)(=O)CCCC(=O)O)n1,14,-5,-2,2,-8,1,.,.,.,.,.,.,.,.,
Cn1cc(C(=O)Nc2ccc(F)c(Cl)c2)cn1,-2,-8,-12,-8,-8,-2,.,.,.,.,.,.,.,.,
CC(=O)Nc1ccc(NC(=O)c2nc(S(=O)(=O)Cc3ccccc3)ncc2Cl)cc1,58*,.,51*,?,34*,30*,36*,30,95*,81*,94*,50*,34*,23*,
CCOC(=O)c1c(NC(C)=O)sc2c1CCC(C=O)=C2Sc1ccccc1,65*,20,35*,95*,22*,31*,18,3,37*,76*,17*,67*,20*,3,
O=c1oc2c(O)cccc2cc1-c1nc2ccccc2[nH]1,-7,.,58*,25,54*,60*,45*,54*,9,.,.,73*,79*,50*,
COc1ccc(CCNC2=C(Cl)C(=O)N(CCc3ccccc3)C2=O)cc1OC,2,13,-24,4,4,2,.,.,.,.,.,.,.,.,
